Measurements: PubChem BioAssay AID1508601 (ICCB-Longwood Screening Facility, Harvard Medical School, 2020)
Where “and” joins values, the source holds several entries; their conditions need not be identical. Identical values can stand only once. Screen size: about 5,700 compounds; about 85 (1%) were called active. No stated cut-off is given here; in the data, active means p53-positive nuclei above about 36% (passing the limit was not always enough); inactive means the rest. The list comes from a sample in which actives are over-represented; it also holds similar structures and randomly drawn compounds.

How the values were obtained:
[1] = p53 stabilisation in HPV-positive human cells, imaging, p53-positive nuclei imaging, 24 h, 48 h (AID 1508601); conditions: 24/48 h
[2] = target: Cellular tumor antigen p53 (Homo sapiens) (UniProt P04637); experiment: as above; conditions: 24/48 h, stronger effect = higher value
Cellular tumor antigen p53 (Homo sapiens), sequence (P04637 whole entry, looked up): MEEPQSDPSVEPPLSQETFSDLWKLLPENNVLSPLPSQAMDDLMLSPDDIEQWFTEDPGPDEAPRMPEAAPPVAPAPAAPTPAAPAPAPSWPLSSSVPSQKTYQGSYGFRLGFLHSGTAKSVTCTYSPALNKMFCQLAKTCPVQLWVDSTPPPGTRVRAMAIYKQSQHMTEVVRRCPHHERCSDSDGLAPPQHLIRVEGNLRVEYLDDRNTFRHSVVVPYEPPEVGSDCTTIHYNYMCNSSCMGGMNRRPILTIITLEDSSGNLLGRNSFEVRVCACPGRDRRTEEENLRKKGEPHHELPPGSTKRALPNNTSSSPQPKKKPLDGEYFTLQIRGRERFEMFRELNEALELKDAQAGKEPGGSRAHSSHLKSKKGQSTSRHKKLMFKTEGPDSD

[3] = measured here: cell number at 24 h, Library stock concentration: 3.33 mM
[4] = measured here: cell number at 24 h, concentration not given here
[5] = measured here: cell number at 48 h, Library stock concentration: 3.33 mM
[6] = measured here: cell number at 48 h, concentration not given here
[7] = Library stock concentration: 3.33 mM
[8] = measured here: p53 positive nuclei at 24 h, Library stock concentration: 3.33 mM
[9] = measured here: p53 positive nuclei at 24 h, concentration not given here
[10] = measured here: cell number at 24 h, Library stock concentration: 80 uM
[11] = measured here: cell number at 24 h, Library stock concentration: 400 uM
[12] = measured here: cell number at 24 h, Library stock concentration: 2 mM
[13] = measured here: cell number at 24 h, Library stock concentration: 10 mM
[14] = measured here: cell number at 48 h, Library stock concentration: 80 uM
[15] = measured here: cell number at 48 h, Library stock concentration: 400 uM
[16] = measured here: cell number at 48 h, Library stock concentration: 2 mM
[17] = measured here: cell number at 48 h, Library stock concentration: 10 mM
[18] = Library stock concentration: 80 uM
[19] = Library stock concentration: 400 uM
[20] = Library stock concentration: 2 mM
[21] = Library stock concentration: 10 mM
[22] = measured here: p53 positive nuclei at 24 h, Library stock concentration: 80 uM
[23] = measured here: p53 positive nuclei at 24 h, Library stock concentration: 400 uM
[24] = measured here: p53 positive nuclei at 24 h, Library stock concentration: 2 mM
[25] = measured here: p53 positive nuclei at 24 h, Library stock concentration: 10 mM

CN(C)c1ccc(C(=O)NCCCCCCC(=O)NO)cc1
nuclei count, normalised [1, 3]: 54.1% | nuclei count, normalised [1, 4]: 116% | nuclei count, normalised [1, 5]: 44.8% | nuclei count, normalised [1, 6]: 100% | p53-positive nuclei, normalised [2, 7]: 25% (inactive) | p53-positive nuclei, normalised ([2]; concentration not given here): 0.296% (inactive) | p53-positive nuclei, normalised [2, 8]: 45% | p53-positive nuclei, normalised [2, 9]: 0.159%

CC(C=CC(=O)NO)=CC(C)C(=O)c1ccc(N(C)C)cc1 (stereo not given)
nuclei count, normalised [1, 3]: 35.3% | nuclei count, normalised [1, 5]: 21.2% | p53-positive nuclei, normalised [2, 7]: 88.9% (active) | p53-positive nuclei, normalised [2, 8]: 74.9%

CN(C)c1ccc(C(=O)NCCCCCC(=O)NO)cc1
nuclei count, normalised [1, 4]: 110% | nuclei count, normalised [1, 6]: 106% | p53-positive nuclei, normalised ([2]; concentration not given here): 0.149% (inactive) | p53-positive nuclei, normalised [2, 9]: 0.257%

COC(=O)c1c(NC(=O)CC2SC(=N)NC2=O)sc(C)c1C (stereo not given)
nuclei count, normalised [1, 10]: 98.4% | nuclei count, normalised [1, 11]: 104% | nuclei count, normalised [1, 12]: 101% | nuclei count, normalised [1, 13]: 101% | nuclei count, normalised [1, 14]: 108% | nuclei count, normalised [1, 15]: 108% | nuclei count, normalised [1, 16]: 106% | nuclei count, normalised [1, 17]: 99.8% | p53-positive nuclei, normalised [2, 18]: -0.137% (inactive) | p53-positive nuclei, normalised [2, 19]: -0.126% (inactive) | p53-positive nuclei, normalised [2, 20]: -0.195% (inactive) | p53-positive nuclei, normalised [2, 21]: -0.114% (inactive) | p53-positive nuclei, normalised [2, 22]: -0.000422% | p53-positive nuclei, normalised [2, 23]: -0.116% | p53-positive nuclei, normalised [2, 24]: -0.00728% | p53-positive nuclei, normalised [2, 25]: -0.004%

C[C@]1(C(=O)Nc2ccc(F)nc2)CCCN1c1nc(Nc2cc(C3CC3)[nH]n2)c2cccn2n1
nuclei count, normalised [1, 3]: 46.1% | nuclei count, normalised [1, 5]: 30.3% | p53-positive nuclei, normalised [2, 7]: -0.488% (inactive) | p53-positive nuclei, normalised [2, 8]: -0.0691%

CN1CCN(c2ccc(Nc3c4ccccc4nc4ccccc34)cc2)CC1
nuclei count, normalised ([1]; measured here: cell number at 24 h, Library stock concentration: 46 uM): 95.9% | nuclei count, normalised [1, 10]: 110% | nuclei count, normalised ([1]; measured here: cell number at 24 h, Library stock concentration: 278 uM): 90.1% | nuclei count, normalised [1, 11]: 95.8% | nuclei count, normalised ([1]; measured here: cell number at 24 h, Library stock concentration: 1.67 mM): 79.3% | nuclei count, normalised [1, 12]: 52.3% | nuclei count, normalised [1, 13]: 32.6% and 36.6% | nuclei count, normalised ([1]; measured here: cell number at 48 h, Library stock concentration: 46 uM): 96.2% | nuclei count, normalised [1, 14]: 109% | nuclei count, normalised ([1]; measured here: cell number at 48 h, Library stock concentration: 278 uM): 93.5% | nuclei count, normalised [1, 15]: 103% | nuclei count, normalised ([1]; measured here: cell number at 48 h, Library stock concentration: 1.67 mM): 81% | nuclei count, normalised [1, 16]: 48.7% | nuclei count, normalised [1, 17]: 18.8% and 22% | p53-positive nuclei, normalised ([2]; Library stock concentration: 46 uM): -0.136% (inactive) | p53-positive nuclei, normalised [2, 18]: -0.131% (inactive) | p53-positive nuclei, normalised ([2]; Library stock concentration: 278 uM): -0.255% (inactive) | p53-positive nuclei, normalised [2, 19]: -0.231% (inactive) | p53-positive nuclei, normalised ([2]; Library stock concentration: 1.67 mM): -0.00204% (inactive) | p53-positive nuclei, normalised [2, 20]: 5.16% (inactive) | p53-positive nuclei, normalised [2, 21]: 53.2% (active) and 55.4% (active) | p53-positive nuclei, normalised ([2]; measured here: p53 positive nuclei at 24 h, Library stock concentration: 46 uM): -0.145% | p53-positive nuclei, normalised [2, 22]: -0.0662% | p53-positive nuclei, normalised ([2]; measured here: p53 positive nuclei at 24 h, Library stock concentration: 278 uM): -0.137% | p53-positive nuclei, normalised [2, 23]: -0.059% | p53-positive nuclei, normalised ([2]; measured here: p53 positive nuclei at 24 h, Library stock concentration: 1.67 mM): 0.126% | p53-positive nuclei, normalised [2, 24]: 13.1% | p53-positive nuclei, normalised [2, 25]: 88.3% and 79.2%

CNC(=O)c1nn(C)c2c1C(C)(C)Cc1cnc(Nc3ccc(N4CCN(C)CC4)cc3)nc1-2
nuclei count, normalised [1, 3]: 62.7% | nuclei count, normalised [1, 5]: 44% | p53-positive nuclei, normalised [2, 7]: 0.155% (inactive) | p53-positive nuclei, normalised [2, 8]: 0.144%

C=CC(=O)Nc1cccc(Oc2nc(Nc3ccc(N4CCN(C)CC4)cc3)ncc2Cl)c1
nuclei count, normalised [1, 3]: 64.1% | nuclei count, normalised [1, 5]: 64.3% | p53-positive nuclei, normalised [2, 7]: -0.197% (inactive) | p53-positive nuclei, normalised [2, 8]: -0.375%

O=C1CN(c2ncnc3sccc23)CCN1Cc1ccc(F)cc1
nuclei count, normalised [1, 4]: 108% | nuclei count, normalised [1, 6]: 111% | p53-positive nuclei, normalised ([2]; concentration not given here): -0.087% (inactive) | p53-positive nuclei, normalised [2, 9]: -0.23%

CC=CCC(C)C(O)C1C(=O)NC(CC)C(=O)N(C)CC(=O)N(C)C(CC(C)C)C(=O)NC(C(C)C)C(=O)N(C)C(CC(C)C)C(=O)NC(C)C(=O)NC(C)C(=O)N(C)C(CC(C)C)C(=O)N(C)C(CC(C)C)C(=O)N(C)C(C(C)C)C(=O)N1C (stereo not given)
nuclei count, normalised [1, 3]: 114% and 120% | nuclei count, normalised [1, 5]: 120% and 121% | p53-positive nuclei, normalised [2, 7]: -0.306% (inactive) and -0.666% (inactive) | p53-positive nuclei, normalised [2, 8]: -0.452% and -0.338%
